Shown are actives, neighbours in structure and some others; about 4.6% of the full set was active somewhere.
TRHR enhancer – allosteric enhancers of human TRH receptor; P34981; TRHR cells, fluo-8 calcium fluorescence, EC20 TRH enhancement; enhancement, % at 2 µM; 360,000 tested, 0.66% active; in the data active means enhancement above about 30%; further: 0% is about no effect
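TRHR-expressing cells loaded with fluo-8 calcium dye were read kinetically (ex 480/em 530) during compound addition, then stimulated with an EC20 of TRH (10 nM final). Enhancement of the Gq-mediated intracellular calcium response was scored.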
D1 antag – blocks dopamine activation of the human D1 receptor; P21728; HEK293 TREx D1 cells, calcium flux, dopamine EC80; hits give low values; activity change, negative = inhibition, % at 10 µM; 360,000 tested, 3.2% active; AID 504652; in the data active means activity change below about -30%; further: on the % scale 0 is the no-effect control and ±100 the full control effect
Target sequence (P21728 whole entry, looked up): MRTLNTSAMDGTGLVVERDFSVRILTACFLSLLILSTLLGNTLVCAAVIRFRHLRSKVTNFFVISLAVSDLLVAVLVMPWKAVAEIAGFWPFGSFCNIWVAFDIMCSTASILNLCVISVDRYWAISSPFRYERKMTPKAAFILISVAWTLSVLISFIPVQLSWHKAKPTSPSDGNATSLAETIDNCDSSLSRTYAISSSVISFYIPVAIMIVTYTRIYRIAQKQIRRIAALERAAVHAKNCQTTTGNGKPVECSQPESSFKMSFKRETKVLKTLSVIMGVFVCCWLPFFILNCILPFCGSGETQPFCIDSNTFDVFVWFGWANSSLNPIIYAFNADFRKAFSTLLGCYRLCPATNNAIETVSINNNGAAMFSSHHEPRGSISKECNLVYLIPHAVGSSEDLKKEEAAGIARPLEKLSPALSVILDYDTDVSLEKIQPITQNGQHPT
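Allosteric or orthosteric antagonism assessed as attenuation of the calcium response to EC80 dopamine, added 180 s after compound, in induced HEK293 Trex D1 cells loaded with no-wash calcium dye.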
D1 ag – human D1 receptor agonism. P21728. HEK293 T-REx D1 cells, calcium flux, agonist mode. activation, % at 2 µM. 360,000 tested, 1% active. AID 504660; further: 0% is about no effect
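Inducible HEK293 T-REx D1 cells, force-coupled to calcium signalling, were plated at 4000 cells/well with tetracycline and held overnight at 30 C. After no-wash calcium dye loading, compound-evoked calcium rise over 180 s flagged agonists.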
D1 potentiator – enhances dopamine response at the human D1 receptor; P21728; HEK293 TREx D1 cells, calcium flux, dopamine EC20 potentiation; potentiation, % at 10 µM; 360,000 tested, 0.036% active; in the data active means potentiation above about 30%; further: 0% is about no effect
TRHR ag – agonists of human TRH receptor. P34981. TRHR cells, calcium flux fluo-8, FDSS agonist mode. activation, % at 2 µM. 360,000 tested, 0.18% active; further: 0% is about no effect
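Read-out: compound-evoked intracellular calcium rise in TRHR cells, fluo-8 dye, kinetic FDSS fluorescence at 1 s/cycle following a 10-cycle baseline. Cells cultured overnight before dye loading (30 min–1.5 h, RT).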
* = called active by the depositor; x = not tested or not shown. Unless noted, no stated cut-off is given here; in the data, active means activation above about 30%; inactive means the rest.

SMILES	TRHR enhancer	D1 antag	D1 ag	D1 potentiator	TRHR ag
O=C(NCc1ccccc1Cl)C(=O)NCC(c1cccs1)S(=O)(=O)c1cccs1 (stereo unspecified)	1	x	9	-1	0
CN(C(=O)CSc1nc2ccccc2[nH]1)c1ccc(F)cc1	-1	-38*	0	-7	0
COc1cccc(-n2c(SCC(N)=O)nc3c([nH]c4ccccc43)c2=O)c1	37*	-11	5	-5	0
Cc1ccccc1C(=O)NC(=O)Nc1ccc(-n2nc(C(F)(F)F)cc2C(F)(F)F)cc1	6	2	0	-4	3
CCc1ccc(N(CC(=O)NC(C)(C)C)C(=O)CCC(=O)Nc2ccccn2)cc1	0	27	2	5	2
COc1ccccc1COc1ccc2c(C)c(CC(=O)O)c(=O)oc2c1C	-8	-6	1	1	0
COc1cccc(-n2c(SCC(=O)NCC3CCCO3)nc3c(c2=O)SCC3)c1 (stereo unspecified)	-4	38	3	-1	0
Cc1c(C)n(CC(O)CN2CCCCCC2)c2ccccc12 (stereo unspecified)	-1	-1	7	-7	1
Cc1cccc(/C=N/N(CCO)C2=NS(=O)(=O)c3ccccc32)c1	6	-34*	2	-6	-1
COC(=O)c1sc(-c2ccccc2)cc1NC(=O)c1ccc(F)cc1	-5	-8	1	0	-1
CCOC(=O)C1(Cc2cccc(Cl)c2)CCCN(C(=O)c2cnn(CC)c2)C1 (stereo unspecified)	-2	-38*	1	-4	0
COc1ccc(CNc2ncc(-c3ccc(F)cc3)n2C)cc1OC	25	-41*	3	-10	1
COC(=O)c1sccc1NC(=O)Nc1ccc(C(C)=O)cc1	-2	-33*	-1	0	0
COc1cc(NC(=O)CCN2CCN(c3ccccc3F)CC2)cc(OC)c1	11	-42*	3	-11	0
O=C(c1cc(COc2cccc3cnccc23)on1)N1CCCC(CCCO)C1 (stereo unspecified)	-3	-55*	14	-3	1
Cc1cc(C)cc(NC(=S)N2CCN(C(=O)c3ccco3)CC2)c1	-2	-39*	0	15	0
Cc1nn(-c2ccccc2)c(-n2cccc2)c1C(=O)NCCCN1CCN(c2ccccc2F)CC1	4	-33*	1	-4	-1
O=C(CC1C=Cc2ccccc2N1C(=O)c1ccccc1)c1ccccc1 (stereo unspecified)	9	5	4	-4	-2
CCOc1ccc(C(=O)Nc2c(C(=O)c3ccccc3)oc3ccccc23)cc1	6	7	143*	4	32*
CC(C)(CO)NC(=O)CC1C(=O)NCCN1Cc1ccc(-c2ccccc2)cc1 (stereo unspecified)	6	2	2	1	1
NS(=O)(=O)c1ccc(Nc2nc(-c3cccc([N+](=O)[O-])c3)cs2)cc1	-11	-31*	2	-11	-1
Cc1cc(C(=O)N2CCCC(N3CCN(c4cccc(C(F)(F)F)c4)CC3)C2)n[nH]1 (stereo unspecified)	4	-50*	3	0	0
CSCC(C)N1CCC(Oc2cccc(C(=O)NCc3ccccn3)c2)CC1 (stereo unspecified)	1	-63*	4	-11	0
CC(C)Cn1c(N)c(C(=O)COC(=O)c2ccc3c(c2)OCCO3)c(=O)n(C)c1=O	5	-2	5	0	1
CN(C)c1ccc(Nc2ncnc3sc4c(c23)CCCC4)cc1	0	2	0	-1	-1
SMILES	TRHR enhancer	D1 antag	D1 ag	D1 potentiator	TRHR ag
Cc1ccc(CSCCC(=O)N2CCN(c3cc(C)ccc3C)CC2)cc1	-1	-1	0	-1	1
CCCC(O)(CCN1CCCCC1)c1ccc(OCC)cc1 (stereo unspecified)	-2	-10	3	-2	0
CC1CC(C)CN(C(=O)C2CCN(S(=O)(=O)c3ccc4c(c3)CC(C)N4C(=O)C3CC3)CC2)C1 (stereo unspecified)	-17	-45*	-1	-11	-2
O=C1CN(C(=O)COc2ccc(Cl)cc2)C(c2ccc(F)cc2)c2cc(Br)ccc2N1 (stereo unspecified)	3	12	9	1	1
CCCOc1ccc(/C=C/C(=O)Nc2sc(C)c(C)c2C(=O)OCC)cc1OC	0	-13	1	1	0
Cc1ccc(S(=O)(=O)NCCc2ccncc2)cc1	16	-1	0	-3	-1
S=C(NC1CCCC1)NC1CC1	18	-41*	6	-5	0
CNc1cc(N2CCCC2)ccc1[N+](=O)[O-]	-10	x	-2	0	-1
Cn1c(=O)n(C)c2cc(N3CCOCC3)c(NS(=O)(=O)c3cccc(C#N)c3)cc21	3	6	0	-5	0
CCC(C)Sc1cccc(-c2nc3cc(C)ccn3c2NCc2ccccc2)c1 (stereo unspecified)	-3	-10	0	-3	-1
NC(=O)c1ccc(N2CCC(C(N)=O)CC2)c([N+](=O)[O-])c1	1	12	2	2	1
CCCOc1ccc(Br)cc1CSC(=N)N	9	-20	49*	-1	1
COc1ccccc1CNC(=O)c1nn(C)c2c1CS(=O)(=O)c1ccccc1-2	-19	-28	2	-11	-1
CCC(=O)Nc1ccc(C(=O)Nc2ccc(Br)cc2F)cc1	40*	1	3	-1	2
CC1(C)C(=O)OC(c2ccc([N+](=O)[O-])cc2)C(C)(C)C1=O (stereo unspecified)	-5	-32*	7	0	-2
Cc1ccc(-n2ncc3c(N4CCN(C)CC4)ncnc32)cc1C	10	-16	3	0	0
Cc1cc(N2CCN(c3cccc(C)c3C)CC2)n2cnnc2n1	22	1	2	-1	-1
CCN(CC)S(=O)(=O)c1ccc(OC)c(NS(=O)(=O)Cc2ccccc2)c1	4	-7	7	-1	0
Cc1ccc(NC(=O)c2c(NC(=O)C(F)(F)F)sc3c2CCCCC3)cc1	9	-42*	32*	-2	2
CCN1CCN(CCCNC(=O)Cn2cc3c(n2)CCCC3)CC1	9	6	-2	x	-1
CCCCC(O)C(=O)Nc1cc(C(F)(F)F)ccc1Cl (stereo unspecified)	1	-18	2	0	-3
CCOc1ccc(-n2c(Cc3ccccc3)nnc2SCc2nc(-c3ccccc3OC)no2)cc1	-7	2	17	0	1
COc1cc(Br)c(C2CC(=O)Nc3cc(OC)c(OC)c(OC)c32)cc1OC (stereo unspecified)	3	6	3	-1	2
COc1ccc(OC)c(N/C(=N/C(=S)Nc2ccccc2)Nc2nc(C)cc(C)n2)c1	3	-31*	2	-8	0
O=C(COc1ccc(Cl)cc1)Nc1ccc2nc(SCC(=O)N3CCOCC3)sc2c1	-1	-36*	11	-2	1
N#Cc1c(NC(=S)NC(=O)c2ccccc2)sc2c1CCCC2	-2	18	2	1	0

Compound activity as filed in PubChem.
